# Positions count from the first letter of the chain named.
# Legend:
# Experiment in all cases: PBM; 200 nM protein, PBS
# Details in all cases: dsDNA, one strand shown
# [1] = target: HOXC9 (Homo sapiens, UniProt P31274 178-260, K195R)
# [2] = target: HOXC10 (Homo sapiens, UniProt Q9NYD6 254-340)
# [3] = target: HOXA2 (Homo sapiens, UniProt O43364 129-215, R185T)
# [4] = target: HOXC9 (Homo sapiens, UniProt P31274 178-260)
# [5] = target: HOXC9 (Homo sapiens, UniProt P31274 178-260, R193K)
# [6] = target: HOXA2 (Homo sapiens, UniProt O43364 129-215, R185K)
# [7] = target: HOXC10 (Homo sapiens, UniProt Q9NYD6 254-340, K271E)
# [8] = target: HOXC9 (Homo sapiens, UniProt P31274 178-260, R222W)
# [9] = target: HOXA2 (Homo sapiens, UniProt O43364 129-215, Y150S)
# [10] = target: HOXA2 (Homo sapiens, UniProt O43364 129-215)
# [11] = target: ALX4 (Homo sapiens, UniProt Q9H161 200-286)
# [12] = target: ALX4 (Homo sapiens, UniProt Q9H161 200-286, Q225E)
# [13] = target: MSX2 (Homo sapiens, UniProt P35548 130-214, R199I)
# [14] = target: MSX2 (Homo sapiens, UniProt P35548 130-214)
# [15] = target: VAX1 (Homo sapiens, UniProt Q5SQQ9 86-172)
# [16] = target: MSX2 (Homo sapiens, UniProt P35548 130-214, F161Y)
# [17] = target: VAX1 (Homo sapiens, UniProt Q5SQQ9 86-172, T142I)
# [18] = target: VAX1 (Homo sapiens, UniProt Q5SQQ9 86-172, K157R)
# [19] = target: T1, PAX4 (Homo sapiens, UniProt O43316 9-242, R200K)
# T1 sequence: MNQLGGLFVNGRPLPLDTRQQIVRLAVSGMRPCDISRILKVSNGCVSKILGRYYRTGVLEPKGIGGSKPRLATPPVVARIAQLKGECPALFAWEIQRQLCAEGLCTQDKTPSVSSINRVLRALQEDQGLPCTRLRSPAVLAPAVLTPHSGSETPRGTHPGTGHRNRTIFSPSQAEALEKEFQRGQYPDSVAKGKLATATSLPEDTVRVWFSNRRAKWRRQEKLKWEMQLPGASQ
# [20] = target: PRRX1 (Homo sapiens, UniProt P54821 80-166, F113S)
# [21] = target: T2, PAX4 (Homo sapiens, UniProt O43316 9-242)
# T2 sequence: T1 sequence with K192R
# [22] = target: ALX1 (Homo sapiens, UniProt Q15699 118-204, L144V)
# [23] = target: ALX3 (Homo sapiens, UniProt O95076 139-225, N203Q)
# [24] = target: T3, PAX4 (Homo sapiens, UniProt O43316 9-242, R200Q)
# T3 sequence: T1 sequence with K192Q
# [25] = target: ALX1 (Homo sapiens, UniProt Q15699 118-204, L144R)
# [26] = target: T4, PAX4 (Homo sapiens, UniProt O43316 9-242, F177V)
# T4 sequence: T1 sequence with F169V, K192R
# [27] = target: ALX3 (Homo sapiens, UniProt O95076 139-225)
# [28] = target: T5, PAX4 (Homo sapiens, UniProt O43316 9-242, F177Y)
# T5 sequence: T1 sequence with F169Y, K192R
# [29] = target: PROP1 (Homo sapiens, UniProt O75360 56-141)
# [30] = target: PROP1 (Homo sapiens, UniProt O75360 56-141, R99H)
# [31] = target: ALX3 (Homo sapiens, UniProt O95076 139-225, L168Q)
# [32] = target: ALX3 (Homo sapiens, UniProt O95076 139-225, L168V)
# [33] = target: PROP1 (Homo sapiens, UniProt O75360 56-141, F88S)
# [34] = target: T6, PAX4 (Homo sapiens, UniProt O43316 9-242, R227W)
# T6 sequence: T1 sequence with K192R, R219W
# [35] = target: ALX3 (Homo sapiens, UniProt O95076 139-225, N203S)
# [36] = target: PRRX1 (Homo sapiens, UniProt P54821 80-166)
# Chain of PRRX1 (Homo sapiens, UniProt P54821 80-166) (P54821 80-166): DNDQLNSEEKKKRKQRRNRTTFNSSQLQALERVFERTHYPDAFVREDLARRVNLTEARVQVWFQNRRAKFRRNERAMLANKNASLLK
# Chain of HOXC9 (Homo sapiens, UniProt P31274 178-260, K195R) (P31274 178-260 K195R): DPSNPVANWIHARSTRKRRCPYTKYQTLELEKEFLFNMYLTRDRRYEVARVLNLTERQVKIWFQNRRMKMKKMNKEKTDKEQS
# Chain of HOXC9 (Homo sapiens, UniProt P31274 178-260, R193K) (P31274 178-260 R193K): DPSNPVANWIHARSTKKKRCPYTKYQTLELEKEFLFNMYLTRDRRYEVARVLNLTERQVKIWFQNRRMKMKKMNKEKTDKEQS
# Chain of HOXC9 (Homo sapiens, UniProt P31274 178-260) (P31274 178-260): as the sequence (P31274 178-260 R193K) above, with K16R counted along it
# Chain of HOXC9 (Homo sapiens, UniProt P31274 178-260, R222W) (P31274 178-260 R222W): as the sequence (P31274 178-260 R193K) above, with K16R, R45W counted along it
# Chain of ALX4 (Homo sapiens, UniProt Q9H161 200-286) (Q9H161 200-286): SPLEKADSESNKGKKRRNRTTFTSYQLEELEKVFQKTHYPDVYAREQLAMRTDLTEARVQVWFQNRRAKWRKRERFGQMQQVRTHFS
# Chain of ALX4 (Homo sapiens, UniProt Q9H161 200-286, Q225E) (Q9H161 200-286 Q225E): as the sequence (Q9H161 200-286) above, with Q26E counted along it
# Chain of VAX1 (Homo sapiens, UniProt Q5SQQ9 86-172) (Q5SQQ9 86-172): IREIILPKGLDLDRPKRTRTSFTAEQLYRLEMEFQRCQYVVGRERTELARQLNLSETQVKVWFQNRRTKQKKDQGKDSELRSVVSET
# Chain of PROP1 (Homo sapiens, UniProt O75360 56-141, R99H) (O75360 56-141 R99H): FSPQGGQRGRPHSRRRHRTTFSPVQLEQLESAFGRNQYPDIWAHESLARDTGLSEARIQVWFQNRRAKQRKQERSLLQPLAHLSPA
# Chain of HOXA2 (Homo sapiens, UniProt O43364 129-215, R185T) (O43364 129-215 R185T): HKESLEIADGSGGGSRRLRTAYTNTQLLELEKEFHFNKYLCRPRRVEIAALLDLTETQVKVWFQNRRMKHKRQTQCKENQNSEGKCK
# Chain of ALX1 (Homo sapiens, UniProt Q15699 118-204, L144R) (Q15699 118-204 L144R): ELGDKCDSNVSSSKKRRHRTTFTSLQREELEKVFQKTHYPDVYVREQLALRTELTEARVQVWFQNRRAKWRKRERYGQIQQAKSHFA
# Chain of ALX1 (Homo sapiens, UniProt Q15699 118-204, L144V) (Q15699 118-204 L144V): as the sequence (Q15699 118-204 L144R) above, with R27V counted along it
# Chain of HOXA2 (Homo sapiens, UniProt O43364 129-215) (O43364 129-215): as the sequence (O43364 129-215 R185T) above, with T57R counted along it
# Chain of PROP1 (Homo sapiens, UniProt O75360 56-141) (O75360 56-141): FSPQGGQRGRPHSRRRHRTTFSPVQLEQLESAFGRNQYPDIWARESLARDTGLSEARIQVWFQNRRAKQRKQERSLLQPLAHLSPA
# Chain of ALX3 (Homo sapiens, UniProt O95076 139-225, L168V) (O95076 139-225 L168V): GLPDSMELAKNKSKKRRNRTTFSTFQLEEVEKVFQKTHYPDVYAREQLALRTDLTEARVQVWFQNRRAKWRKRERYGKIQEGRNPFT
# Chain of HOXA2 (Homo sapiens, UniProt O43364 129-215, Y150S) (O43364 129-215 Y150S): as the sequence (O43364 129-215 R185T) above, with Y22S, T57R counted along it
# Chain of HOXC10 (Homo sapiens, UniProt Q9NYD6 254-340, K271E) (Q9NYD6 254-340 K271E): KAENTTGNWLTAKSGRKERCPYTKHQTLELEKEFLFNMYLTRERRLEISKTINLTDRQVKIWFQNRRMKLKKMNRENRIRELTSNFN
# Chain of PRRX1 (Homo sapiens, UniProt P54821 80-166, F113S) (P54821 80-166 F113S): as the sequence (P54821 80-166) above, with F34S counted along it
# Chain of HOXC10 (Homo sapiens, UniProt Q9NYD6 254-340) (Q9NYD6 254-340): as the sequence (Q9NYD6 254-340 K271E) above, with E18K counted along it
# Chain of MSX2 (Homo sapiens, UniProt P35548 130-214, F161Y) (P35548 130-214 F161Y): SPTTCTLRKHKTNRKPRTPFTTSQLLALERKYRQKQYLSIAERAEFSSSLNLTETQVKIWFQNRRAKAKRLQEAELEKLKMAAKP
# Chain of VAX1 (Homo sapiens, UniProt Q5SQQ9 86-172, K157R) (Q5SQQ9 86-172 K157R): as the sequence (Q5SQQ9 86-172) above, with K72R counted along it
# Chain of MSX2 (Homo sapiens, UniProt P35548 130-214, R199I) (P35548 130-214 R199I): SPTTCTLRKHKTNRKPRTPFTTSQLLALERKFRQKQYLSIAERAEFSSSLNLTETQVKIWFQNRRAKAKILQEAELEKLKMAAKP
# Chain of PROP1 (Homo sapiens, UniProt O75360 56-141, F88S) (O75360 56-141 F88S): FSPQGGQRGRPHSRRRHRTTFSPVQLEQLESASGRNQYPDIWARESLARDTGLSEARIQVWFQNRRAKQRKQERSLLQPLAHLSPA
# Chain of ALX3 (Homo sapiens, UniProt O95076 139-225, N203S) (O95076 139-225 N203S): as the sequence (O95076 139-225 L168V) above, with V30L, N65S counted along it
# Chain of MSX2 (Homo sapiens, UniProt P35548 130-214) (P35548 130-214): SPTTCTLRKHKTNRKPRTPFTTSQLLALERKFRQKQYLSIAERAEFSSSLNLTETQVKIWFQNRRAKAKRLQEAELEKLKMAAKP
# Chain of HOXA2 (Homo sapiens, UniProt O43364 129-215, R185K) (O43364 129-215 R185K): as the sequence (O43364 129-215 R185T) above, with T57K counted along it
# Chain of ALX3 (Homo sapiens, UniProt O95076 139-225, N203Q) (O95076 139-225 N203Q): as the sequence (O95076 139-225 L168V) above, with V30L, N65Q counted along it
# Chain of ALX3 (Homo sapiens, UniProt O95076 139-225) (O95076 139-225): as the sequence (O95076 139-225 L168V) above, with V30L counted along it
# Chain of VAX1 (Homo sapiens, UniProt Q5SQQ9 86-172, T142I) (Q5SQQ9 86-172 T142I): as the sequence (Q5SQQ9 86-172) above, with T57I counted along it
# Chain of ALX3 (Homo sapiens, UniProt O95076 139-225, L168Q) (O95076 139-225 L168Q): as the sequence (O95076 139-225 L168V) above, with V30Q counted along it
sequence,measurement,setting,value
CCAGTCGG,binding signal,[1],"9.76 upbm affinity estimate (log intensity, higher = more binding, comparable within an allelic series)"
same,binding signal,[2],"10.1 upbm affinity estimate (log intensity, higher = more binding, comparable within an allelic series)"
same,binding signal,[3],"7.11 upbm affinity estimate (log intensity, higher = more binding, comparable within an allelic series)"
same,binding signal,[4],"9.93 upbm affinity estimate (log intensity, higher = more binding, comparable within an allelic series)"
same,binding signal,[5],"9.79 upbm affinity estimate (log intensity, higher = more binding, comparable within an allelic series)"
same,binding signal,[6],"10.4 upbm affinity estimate (log intensity, higher = more binding, comparable within an allelic series)"
same,binding signal,[7],"10 upbm affinity estimate (log intensity, higher = more binding, comparable within an allelic series)"
same,binding signal,[8],"9.69 upbm affinity estimate (log intensity, higher = more binding, comparable within an allelic series)"
same,binding signal,[9],"10.4 upbm affinity estimate (log intensity, higher = more binding, comparable within an allelic series)"
same,binding signal,[10],"7.25 upbm affinity estimate (log intensity, higher = more binding, comparable within an allelic series)"
CCGGCTAG,binding signal,[1],"9.47 upbm affinity estimate (log intensity, higher = more binding, comparable within an allelic series)"
same,binding signal,[11],"8.04 upbm affinity estimate (log intensity, higher = more binding, comparable within an allelic series)"
same,binding signal,[12],"8.02 upbm affinity estimate (log intensity, higher = more binding, comparable within an allelic series)"
same,binding signal,[4],"9.55 upbm affinity estimate (log intensity, higher = more binding, comparable within an allelic series)"
same,binding signal,[13],"9.38 upbm affinity estimate (log intensity, higher = more binding, comparable within an allelic series)"
same,binding signal,[5],"9.53 upbm affinity estimate (log intensity, higher = more binding, comparable within an allelic series)"
same,binding signal,[14],"9.32 upbm affinity estimate (log intensity, higher = more binding, comparable within an allelic series)"
same,binding signal,[15],"6.74 upbm affinity estimate (log intensity, higher = more binding, comparable within an allelic series)"
same,binding signal,[8],"9.7 upbm affinity estimate (log intensity, higher = more binding, comparable within an allelic series)"
same,binding signal,[16],"9.36 upbm affinity estimate (log intensity, higher = more binding, comparable within an allelic series)"
same,binding signal,[17],"6.97 upbm affinity estimate (log intensity, higher = more binding, comparable within an allelic series)"
same,binding signal,[18],"6.86 upbm affinity estimate (log intensity, higher = more binding, comparable within an allelic series)"
TAATTTAA,binding signal,[1],"12.2 upbm affinity estimate (log intensity, higher = more binding, comparable within an allelic series)"
same,binding signal,[11],"13.7 upbm affinity estimate (log intensity, higher = more binding, comparable within an allelic series)"
same,binding signal,[19],"11.7 upbm affinity estimate (log intensity, higher = more binding, comparable within an allelic series)"
same,binding signal,[20],"11.2 upbm affinity estimate (log intensity, higher = more binding, comparable within an allelic series)"
same,binding signal,[21],"12.2 upbm affinity estimate (log intensity, higher = more binding, comparable within an allelic series)"
same,binding signal,[12],"12.7 upbm affinity estimate (log intensity, higher = more binding, comparable within an allelic series)"
same,binding signal,[4],"12.2 upbm affinity estimate (log intensity, higher = more binding, comparable within an allelic series)"
same,binding signal,[22],"11.4 upbm affinity estimate (log intensity, higher = more binding, comparable within an allelic series)"
same,binding signal,[23],"8.49 upbm affinity estimate (log intensity, higher = more binding, comparable within an allelic series)"
same,binding signal,[24],"11.9 upbm affinity estimate (log intensity, higher = more binding, comparable within an allelic series)"
same,binding signal,[5],"12.2 upbm affinity estimate (log intensity, higher = more binding, comparable within an allelic series)"
same,binding signal,[25],"11.1 upbm affinity estimate (log intensity, higher = more binding, comparable within an allelic series)"
same,binding signal,[26],"10.6 upbm affinity estimate (log intensity, higher = more binding, comparable within an allelic series)"
same,binding signal,[27],"12.4 upbm affinity estimate (log intensity, higher = more binding, comparable within an allelic series)"
same,binding signal,[28],"11 upbm affinity estimate (log intensity, higher = more binding, comparable within an allelic series)"
same,binding signal,[29],"11 upbm affinity estimate (log intensity, higher = more binding, comparable within an allelic series)"
same,binding signal,[30],"10.6 upbm affinity estimate (log intensity, higher = more binding, comparable within an allelic series)"
same,binding signal,[31],"10.2 upbm affinity estimate (log intensity, higher = more binding, comparable within an allelic series)"
same,binding signal,[8],"10.9 upbm affinity estimate (log intensity, higher = more binding, comparable within an allelic series)"
same,binding signal,[32],"9.7 upbm affinity estimate (log intensity, higher = more binding, comparable within an allelic series)"
same,binding signal,[33],"7.76 upbm affinity estimate (log intensity, higher = more binding, comparable within an allelic series)"
same,binding signal,[34],"10.9 upbm affinity estimate (log intensity, higher = more binding, comparable within an allelic series)"
same,binding signal,[35],"8.64 upbm affinity estimate (log intensity, higher = more binding, comparable within an allelic series)"
same,binding signal,[36],"13.3 upbm affinity estimate (log intensity, higher = more binding, comparable within an allelic series)"

# — paper PMC11006913
